MCF10A rereplic: inducers of DNA re-replication in MCF 10A breast cells | MCF 10A DNA re-replication, Hoechst nuclear intensity, 48 h | AID 624296 | 2.9% of 350,000 active | Potency, µM (titrated, usually from 46.1 µM), most hits filed as activators; also: nearly all actives have a fitted effect of over 50% in size
SW480 rereplic: DNA re-replication induction in SW480 cells. Potency, µM (series often up to 46.1 µM), hits mostly activators. 1.8% of 340,000 active. SW480 DNA re-replication, Hoechst DNA content imaging, 48 h; also: nearly all actives have a fitted effect of over 55% in size
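Readout is total intensity of Hoechst-stained nuclei, excited at 405 nm and collected at 500-530 nm. Compound treatment lasted 48 hr at 37 C in 5% CO2 before staining.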
KB-3-1 cytotox: KB-3-1 parental cell cytotoxicity; KB-3-1 viability, CellTiter-Glo ATP luminescence, 72 h; Potency, µM (top dose mostly 46.1 µM), usual class: cytotoxic; 1.4% of 400,000 active; also: nearly all actives have a fitted effect of over 60% in size
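KB-3-1 cells, DMEM (no phenol red) + 10% FBS; compound by pin transfer, 72 h, 37 °C. Readout: CellTiter-Glo luminescence after 10 min. Data normalized, curve-fitted.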
KB-V1 MDR tox: KB-V1 MDR subline cytotoxicity | Potency, µM (highest dose often 46.1 µM), most hits filed as cytotoxic | 3.4% of 400,000 active | KB-V1 MDR cells viability, CellTiter-Glo, 72 h | AID 1347076; also: nearly all actives have a fitted effect of over 60% in size
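KB-V1 MDR subline cells in DMEM (phenol-red free, 10% FBS) exposed to compounds in qHTS concentration series for 72 h at 37 degrees C. Viability read by CellTiter-Glo luminescence; concentration-effect curves fitted after normalization and correction.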
IL-1B inflam inh: inhibitors of inflammasome signaling (IL-1 beta secretion); THP-1 LPS/ATP IL-1B secretion, AlphaLISA, 16 h; active compounds read low; activity change, % at 57.5 µM; 4.7% of 360,000 active; AID 743279; in the data active = activity change below about -50%; inconclusive = mostly about -30% to -49%
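THP-1 cells pretreated 1 hr with compounds (up to 57.5 uM final), then stimulated with LPS (250 ng/mL final) plus ATP (1.25 mM final); secreted IL-1B measured by AlphaLISA after 16 hr, decreased signal indicating inhibition.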
Large screens that a line does not name were inactive. Most compounds without a hit are left out; they make up all but 9.9% or so of the library. Unless noted, calls follow the shape of the dose curve; as a rule, active = well fitted curve in the direction sought with a large enough effect; inconclusive = small, poorly fitted or top-dose-only effect, or another doubt; inactive = no such curve, though single readings can be large; an effect the other way counts as inactive or inconclusive.

COc1ccc(NC(=O)C(c2ccc(C#N)cc2)n2c(=O)c(-c3cc4ccccc4[nH]3)nc3ccccc32)cc1 (stereo not given)	KB-V1 MDR tox inconclusive (no result: MCF10A rereplic, SW480 rereplic)
CCC(CC)c1nnc(NC(=O)c2ccc(N3CCCC3=O)cc2)s1	none
NNC(=O)c1cc(S(=O)(=O)N2CCOCC2)c[nH]1	none
CC1(C(=O)NCc2cccc(Cl)c2)Cc2c(-c3ccc4c(c3)OCO4)ccnc2O1 (stereo not given)	KB-3-1 cytotox inconclusive, KB-V1 MDR tox inconclusive (no result: MCF10A rereplic, SW480 rereplic)
O=C(/C=C/c1ccc(F)cc1)N1CCN(Cc2ccccc2)CC1	none
O=C1CCC(=O)O1	SW480 rereplic inconclusive, KB-3-1 cytotox inconclusive, IL-1B inflam inh -54
CCCCCCCC(=O)N/N=C/c1ccc(Br)cc1	MCF10A rereplic 7.3µM
O=C(/C=C/c1ccccc1)Nc1ccc2c(c1)OCCO2	IL-1B inflam inh inconclusive
CC(=O)c1c(C)[nH]c(C(=O)OCc2ccc(Br)cc2)c1C	KB-3-1 cytotox inconclusive, KB-V1 MDR tox 6.5µM
CSc1ccc(CN2CCN(Cc3ccc([N+](=O)[O-])cc3)CC2)cc1	MCF10A rereplic 14.6µM, KB-3-1 cytotox inconclusive, KB-V1 MDR tox 2.06µM, IL-1B inflam inh -66.7
CC(C)OCCCNC(=O)Cn1ccc2cc(S(=O)(=O)N3CCCCC3)ccc21	SW480 rereplic inconclusive
CCOC(=O)c1c(NC(=O)c2cccc(N3C(=O)CCC3=O)c2)sc(C)c1C	KB-V1 MDR tox 10.3µM
CN1C(=O)/C(=C/c2cccc(Cl)c2)Sc2ccc(C(=O)N3CCOCC3)cc21	MCF10A rereplic 21µM, SW480 rereplic inconclusive
CSCCCN1CCCC(CO)(Cc2ccc(F)cc2)C1 (stereo not given)	none
O=C1OC2(c3ccccc31)c1ccccc1-c1ccccc12	MCF10A rereplic inconclusive, SW480 rereplic inconclusive, KB-3-1 cytotox inconclusive, KB-V1 MDR tox inconclusive
CCOC(=O)C1(Cc2ccc(Cl)cc2)CCN(CCCn2cccn2)CC1	IL-1B inflam inh -58
CCN(CC)C(=O)c1csc(Nc2ccc(C)cc2)n1	KB-V1 MDR tox 15µM
COc1ccc(S(=O)(=O)N(C(=O)c2ccco2)c2cc3sc(=O)oc3c3ccccc23)cc1	MCF10A rereplic 18µM, SW480 rereplic inconclusive, KB-3-1 cytotox inconclusive, IL-1B inflam inh -100
O=C(c1ncn[nH]1)N1CCN(c2nc(-c3ccccc3)cs2)CC1	SW480 rereplic inconclusive
CN1CCc2nc3ccc(Cl)cc3c(-c3ccccc3Cl)c2C1	IL-1B inflam inh -56
COc1ccc(/C=C/C(=O)N(CC(C)C)CC(C)C)cc1Br	MCF10A rereplic inconclusive, SW480 rereplic inconclusive, KB-V1 MDR tox 21µM, IL-1B inflam inh inconclusive
Cc1cc(C)n(CCC(=O)N/N=C/c2ccc(Br)c([N+](=O)[O-])c2)n1	KB-3-1 cytotox inconclusive, IL-1B inflam inh -92.8
Cc1ccc(S(=O)(=O)NCc2ccccc2)cc1C(=O)N1CCN(S(=O)(=O)c2ccccc2)CC1	none
CCCN(CC(=O)Nc1ccccc1C)C(=O)Cc1coc2cc(C)ccc12	KB-V1 MDR tox inconclusive
COc1cc(CNC2CCCCCCC2)cc(Br)c1OCC#N	MCF10A rereplic inconclusive, SW480 rereplic inconclusive, KB-V1 MDR tox 23µM
Oc1ccc(/C=N/Nc2nccnc2Cl)c(O)c1	KB-V1 MDR tox inconclusive
CCOC(=O)CSc1nc2c(sc(=S)n2-c2ccccc2OC)c(=O)n1-c1ccccc1OC	IL-1B inflam inh -64.0
CC[n+]1c(/C=C2/C=C(C)CC(C)C2)sc2ccccc21 (stereo not given)	MCF10A rereplic inconclusive, KB-3-1 cytotox inconclusive
CC1=CC(=O)C=C(C)C1=NOS(=O)(=O)c1ccccc1	MCF10A rereplic 7.3µM, SW480 rereplic 7.3µM, KB-3-1 cytotox inconclusive, KB-V1 MDR tox inconclusive, IL-1B inflam inh -118
CC(=O)Oc1oc(-c2ccccc2)nc1/C=N/c1ccccn1	IL-1B inflam inh -101
CC1=NN(C(N)=S)C(=O)C1N=Nc1ccc(Cl)cc1 (stereo not given)	SW480 rereplic 18µM, KB-3-1 cytotox inconclusive, KB-V1 MDR tox inconclusive

Compound activity as filed in PubChem.
